High-throughput results from PubChem BioAssay.
NTR1 ag: agonists of human neurotensin receptor NTR1; NTR1-U2OS beta-arrestin-GFP spot imaging, agonist mode; activation, % at 20 µM; actives 0.17% (n = 330,000);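 active = activation at or above 40% of the spot to cytoplasm intensity ratio, with at least 20 cells analyzed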
ABHD5-PLIN5 inh: ABHD5-PLIN5 protein interaction inhibition. Q00G26+Q8WTS1. Split G. princeps luciferase complementation, luminescence, 4 h. inhibition, % at 4 µM. actives 0.78% (n = 360,000);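 active = inhibition above the mean inhibition across every tested compound plus 3 SD, cut at about 22% in these data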
Target sequence (Q00G26 whole entry, looked up): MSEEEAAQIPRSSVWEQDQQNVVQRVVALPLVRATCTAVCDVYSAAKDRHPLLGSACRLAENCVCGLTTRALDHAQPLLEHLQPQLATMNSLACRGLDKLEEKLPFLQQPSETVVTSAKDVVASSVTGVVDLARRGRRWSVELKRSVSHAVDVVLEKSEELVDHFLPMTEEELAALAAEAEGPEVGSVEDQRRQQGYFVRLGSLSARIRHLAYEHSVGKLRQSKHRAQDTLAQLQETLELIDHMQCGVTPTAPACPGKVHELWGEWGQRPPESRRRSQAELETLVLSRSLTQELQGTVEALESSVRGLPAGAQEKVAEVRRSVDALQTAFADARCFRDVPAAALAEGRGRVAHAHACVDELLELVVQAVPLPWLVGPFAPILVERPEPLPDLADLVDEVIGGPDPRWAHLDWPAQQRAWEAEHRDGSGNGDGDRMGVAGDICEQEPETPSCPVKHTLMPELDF
Target sequence (Q8WTS1 whole entry, looked up): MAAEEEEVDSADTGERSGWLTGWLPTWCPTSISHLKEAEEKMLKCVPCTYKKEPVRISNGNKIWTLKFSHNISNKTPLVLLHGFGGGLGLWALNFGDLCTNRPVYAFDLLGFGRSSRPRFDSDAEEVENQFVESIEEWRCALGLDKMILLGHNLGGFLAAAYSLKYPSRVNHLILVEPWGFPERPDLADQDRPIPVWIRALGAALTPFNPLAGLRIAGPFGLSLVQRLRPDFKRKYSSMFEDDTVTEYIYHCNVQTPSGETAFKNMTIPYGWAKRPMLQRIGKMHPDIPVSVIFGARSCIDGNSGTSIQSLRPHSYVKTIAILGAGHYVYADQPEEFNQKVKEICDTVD
Granule exo inh: lytic granule exocytosis inhibition; TALL-104 LAMP-1 surface exposure, flow cytometry; cells stimulated with thapsigargin and PMA; inhibition, % at 10 µM; actives 0.66% (n = 360,000);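 active = inhibition above about 55%, limit read from the data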
B2AR ag: agonists of human beta-2 adrenergic receptor inducing internalization; P07550; Am2.2-beta2AR cells, FAP receptor internalization, flow cytometry; response, % (concentration not given with the values); actives 0.43% (n = 340,000);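 active = response above a set limit, near 3 SD of response in nonfluorescent compounds, cut at about 42% in these data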
HTR2A ag: activates the mouse 5-HT2A serotonin receptor. P35363. CHO-K1 mHTR2A beta-arrestin complementation, luminescence; percent of 30 µM serotonin response. activation, % at 7.6 µM. actives 0.66% (n = 360,000). AID 624169;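 active = activation above a run cutoff, the mean activation of all tested compounds plus 3 SD, cut at about 14% in these data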
Each line names hits and unclear results; the compound was inactive in the other large screens. Shown are actives, neighbours in structure and some others; about 2.3% of the full set was active somewhere.

Cc1ncc2n1-c1ccc(Cl)cc1C(c1ccccc1F)=NC2	none
O=C1NC(=O)C(=Cc2ccc(-c3cc(Cl)ccc3[N+](=O)[O-])o2)C(=O)N1	Granule exo inh 61 (no result: NTR1 ag)
COc1ccc(CC2c3cc(OC)c(OC)cc3CCN2C)cc1OC (stereo not given)	none
Cc1cc(C=C2C(=O)NC(=S)NC2=O)c(C)n1-c1ccc2c(c1)OCO2	HTR2A ag 16
O=C1NC(=O)N(Cc2ccccc2)C(=O)/C1=C\c1ccco1	B2AR ag 58
C[C@H](CO)N1C[C@H](C)[C@H](CN(C)C(=O)Oc2ccccc2)OCc2cnnn2CCCC1=O	none (no result: NTR1 ag, B2AR ag)
N#CC1c2ccccc2-n2nncc2CN1Cc1cc(Cl)cc(Cl)c1 (stereo not given)	ABHD5-PLIN5 inh 96, B2AR ag 94 (no result: NTR1 ag)
Cc1ccc(N2C(=O)NC(=O)/C(=C/C=C/c3ccco3)C2=O)cc1	B2AR ag 83
COc1ccc(-n2nnnc2C(c2cccs2)N2CCC(n3c(=O)[nH]c4ccccc43)CC2)cc1 (stereo not given)	none (no result: NTR1 ag, B2AR ag)
c1ccc2[nH]c(CCN3CCCCC3)nc2c1	none (no result: NTR1 ag, B2AR ag)
O=C1NC(=S)NC(=O)C1=Cc1ccc(Br)s1	Granule exo inh 72, B2AR ag 54
CN1CCN(c2nc3ccccn3c(=O)c2C=C2C(=O)N(C)C(=O)N(C)C2=O)CC1	ABHD5-PLIN5 inh 23
O=c1[nH]c2ccccc2n1C1CCN(C(c2cc3ccccc3o2)c2nnnn2Cc2ccccc2)CC1 (stereo not given)	none (no result: NTR1 ag, B2AR ag)
[N-]=[N+]=NC1C[C@H](n2ccc(=O)[nH]c2=O)O[C@@H]1CO (stereo not given in full)	none
Nc1ccc(CCN2CCN(c3cccc(C(F)(F)F)c3)CC2)cc1	none
COC1CCC(OC2CC(C3(C)CCC4(CC(O)C(C)C(C(C)/C=C(\C)C(=O)C(C)CC(C)C(=O)O)O4)O3)OC3(OC(C4OC(O)(CO)C(C)CC4C)CC3C)C2C)OC1C (stereo not given)	Granule exo inh 78 (no result: NTR1 ag)
CC1C(=O)CC2(C(C)C)CC12 (stereo not given)	none (no result: NTR1 ag, B2AR ag)
Cc1ccc2[nH]c(C)c(CCNCc3cccnc3)c2c1	none
COc1cc2c(cc1OC)CC[N+](C)=C2	B2AR ag 57
O=P1(c2ccccc2)CC=CC1	none (no result: NTR1 ag, B2AR ag)
CCOc1cccc(N2C(=O)CC(=O)NC2=O)c1	none
CCCCN1C(=O)/C(=C/C=C/c2ccco2)C(=O)NC1=S	none (no result: NTR1 ag)
CCc1ccccc1N1C(=O)NC(=O)/C(=C\c2cc(C)n(C)c2C)C1=O	B2AR ag 61
COc1c(/C=C2/C(=O)NC(=O)N(C)C2=O)c(CCN(C)C(=O)c2ccccc2)cc2c1OCO2	none
Cc1cc(C)cc(N2C(=O)NC(=O)/C(=C\C=C\c3ccco3)C2=O)c1	ABHD5-PLIN5 inh 23, B2AR ag 59 (no result: NTR1 ag)
O=C1NC(=O)C(=Cc2ccc(-c3ccccc3[N+](=O)[O-])o2)C(=O)N1	Granule exo inh 76
O=C1NC(=S)N(c2ccccc2F)C(=O)/C1=C\c1cccs1	Granule exo inh 76
CN(CC1COc2ccccc2O1)c1nc(-c2cccnc2)nc2ccccc12 (stereo not given)	Granule exo inh 87
O=C(Cc1ccccc1)NC(Cc1ccc(Cl)cc1)C(=O)O (stereo not given)	none
CCOC(=O)c1cc2cc(OC)ccc2n1C1CCN(Cc2ccccc2)CC1	none (no result: NTR1 ag, B2AR ag)
C[C@]12CCC3C(CC[C@H]4C[C@H](O)CC[C@]34C)C1C[C@@H](CCCCl)[C@@H]2O (stereo not given in full)	none (no result: B2AR ag)
CC(C)c1ccc(N2C(=O)NC(=O)/C(=C/C=C/c3ccco3)C2=O)cc1	ABHD5-PLIN5 inh 22 (no result: NTR1 ag)
C=C(C)[C@@]12OC3(c4ccccc4)O[C@@H]1C1[C@@H]4O[C@]4(CO)[C@@H](O)[C@]4(O)C(=O)C(C)=C[C@H]4[C@@]1(O3)[C@H](C)[C@H]2OC(=O)/C=C/C=C/c1ccccc1 (stereo not given in full)	B2AR ag 112
Cn1cccc1/C=C1/C(=O)NC(=S)N(Cc2ccc(F)cc2)C1=O	Granule exo inh 58, B2AR ag 60
CCN(CC)C(=O)c1ccc2c(c1)C1C(Cl)C(Sc3ccccc3[N+](=O)[O-])CC1C(C(=O)O)N2 (stereo not given)	ABHD5-PLIN5 inh 23
FC(F)(F)c1ccc2c(c1)N(CCCN1CCN(CCCl)CC1)c1ccccc1S2	B2AR ag 68
O=[N+]([O-])c1cccnc1N1CCCNCC1	HTR2A ag 32
Cn1ncnc2c(=O)n(C)c(=O)nc1-2	B2AR ag 53
Cc1ccc(Sc2ccc(C=C3C(=O)N(C)C(=O)N(C)C3=O)o2)cc1	Granule exo inh 74
CC[C@H](C)C1OC(=O)[C@@H](C)[C@@H](CC)NC(=O)[C@H](C)N(C)C(=O)C(C)(C)C(=O)C(C)NC(=O)[C@H](Cc2ccc(OC)cc2)N(C)C(=O)[C@H](C(C)C)N(C)C(=O)CNC(=O)[C@H](CC(C)C)N(C)C(=O)CNC1=O (stereo not given in full)	HTR2A ag 21 (no result: NTR1 ag, B2AR ag)
CCCCn1nnnc1C(c1cccs1)N1CCC2(CC1)C(=O)NCN2c1ccccc1 (stereo not given)	none (no result: NTR1 ag, B2AR ag)
COc1ccc(CNCCc2ccc(Cl)cc2Cl)cc1	none
COC(=O)C1=C(c2cc3ccccc3s2)C[C@@H]2CC[C@H]1N2C(=O)NCC1CC1	none
O=C1/C(=C/c2ccccc2)C[C@@]2(O)[C@H]3Cc4ccc(O)c5c4[C@@]2(CCN3CC2CC2)C1O5 (stereo not given in full)	ABHD5-PLIN5 inh 65, B2AR ag 69
CN1C(=O)/C(=C\c2ccc(Br)s2)C(=O)NC1=S	none (no result: NTR1 ag)
O=C1NC(=O)N(c2ccc(F)cc2)C(=O)/C1=C/c1ccsc1	ABHD5-PLIN5 inh 23
C=CCCC[C@@H]1OC(=O)CNC(=O)C([C@@H](C)CC)NC(=O)[C@@H]2CCCN2C(=O)C([C@@H](C)CC)OC(=O)[C@H](Cc2ccccc2)N(C)C(=O)[C@H](C(C)C)NC(=O)C1(C)C (stereo not given in full)	ABHD5-PLIN5 inh 22 (no result: NTR1 ag, B2AR ag)
CCOC(=O)[C@]12Cc3ccc4ccccc4c3[C@H]1N(Cc1ccccc1)C(=O)c1ccccc12	none (no result: NTR1 ag, B2AR ag)
CN1CCc2cc3c(c4c2C1Cc1ccccc1-4)OCO3 (stereo not given)	Granule exo inh 80
CN1C(=O)C(=Cc2ccc(-c3cccc(Cl)c3)o2)C(=O)N(C)C1=O	none (no result: ABHD5-PLIN5 inh, Granule exo inh, B2AR ag, HTR2A ag)
CCc1ccc(N2C(=O)NC(=O)/C(=C\C=C\c3ccco3)C2=O)cc1	ABHD5-PLIN5 inh 22, Granule exo inh 76, B2AR ag 71
N#CSCC(=O)N1c2ccccc2CCc2ccccc21	B2AR ag 52
O=C1NCN(c2ccccc2)C12CCN(C(c1ccccc1)c1nnnn1C1CCCC1)CC2 (stereo not given)	none (no result: NTR1 ag, B2AR ag)
C=CC12CN(C)C3C4COC(CC41)C1(C(=O)Nc4ccccc41)C32 (stereo not given)	none (no result: NTR1 ag, B2AR ag)
Nc1ccccc1C(=O)OCC(=O)N1CCc2ccccc21	none
